Among all 5,500 compounds or so, about 2,000 (36%) were called active. Another 18% or so got no clear call; they are omitted. Rule as the data show it: active = normalized growth mostly below about 0.91 (no sharp cut-off); inconclusive = no clear call, values can overlap the other calls; inactive = mostly above about 0.92. Some of the results follow.
Assay: chemical genetic growth profiling, strain panel (AID 1159580);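 also: tested at 20 µM; growth read once vehicle control cultures reached saturation at 30 °C; 1 = growth at the plate median or of vehicle wells; lower values mean less growth of the strain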
Details: growth OD

Measured: normalized growth

Nc1nccs1
active: S. cerevisiae deletion strains, locus YER155C, strain BEM2 (second series), active compounds read low 0.841 | S. cerevisiae deletion strains, locus YOR270C, strain vph1, active compounds read low 0.638
inactive: S. cerevisiae deletion strains, locus YAL021C, strain ccr4, active compounds read low 0.994 | S. cerevisiae deletion strains, locus YAL026C, strain drs2, active compounds read low 0.993 | S. cerevisiae deletion strains, locus YAL030W, strain snc1, active compounds read low 0.995 | S. cerevisiae deletion strains, locus YBL061C, strain skt5, active compounds read low 0.995 | S. cerevisiae deletion strains, locus YBR009C, strain hhf1, active compounds read low 0.987 | S. cerevisiae deletion strains, locus YBR021W, strain FUR4, active compounds read low 1.03 | S. cerevisiae deletion strains, locus YBR023C, strain chs3, active compounds read low 0.991 | S. cerevisiae deletion strains, locus YBR171W, strain sec66, active compounds read low 0.975 | S. cerevisiae deletion strains, locus YBR229C, strain ROT2, active compounds read low 0.949 | S. cerevisiae deletion strains, locus YBR231C, strain swc5, active compounds read low 0.973 | S. cerevisiae deletion strains, locus YBR279W, strain paf1, active compounds read low 1 | S. cerevisiae deletion strains, locus YCL011C, strain gbp2, active compounds read low 1.02 | S. cerevisiae deletion strains, locus YCL016C, strain dcc1, active compounds read low 0.989 | S. cerevisiae deletion strains, locus YCL029C, strain bik1, active compounds read low 0.98 | S. cerevisiae deletion strains, locus YCL061C, strain MRC1, active compounds read low 0.978 | S. cerevisiae deletion strains, locus YCL069W, strain vba3, active compounds read low 0.988 | S. cerevisiae deletion strains, locus YCR088W, strain abp1, active compounds read low 0.992 | S. cerevisiae deletion strains, locus YDL005C, strain med2, active compounds read low 0.985 | S. cerevisiae deletion strains, locus YDL035C, strain GPR1, active compounds read low 1.01 | S. cerevisiae deletion strains, locus YDL040C, strain nat1, active compounds read low 0.986 | S. cerevisiae deletion strains, locus YDL074C, strain BRE1, active compounds read low 0.96 | S. cerevisiae deletion strains, locus YDL101C, strain DUN1, active compounds read low 0.974 | S. cerevisiae deletion strains, locus YDL134C, strain PPH21, active compounds read low 0.983 | S. cerevisiae deletion strains, locus YDL185W, strain tfp1, active compounds read low 0.984 | S. cerevisiae deletion strains, locus YDL192W, strain arf1, active compounds read low 0.983 | S. cerevisiae deletion strains, locus YDR001C, strain nth1, active compounds read low 1 | S. cerevisiae deletion strains, locus YDR069C, strain doa4, active compounds read low 0.95 | S. cerevisiae deletion strains, locus YDR101C, strain arx1, active compounds read low 0.941 | S. cerevisiae deletion strains, locus YDR137W, strain rgp1, active compounds read low 0.998 | S. cerevisiae deletion strains, locus YDR159W, strain sac3, active compounds read low 0.953 | S. cerevisiae deletion strains, locus YDR162C, strain NBP2, active compounds read low 0.996 | S. cerevisiae deletion strains, locus YDR195W, strain ref2 0.958 | S. cerevisiae deletion strains, locus YDR297W, strain sur2, active compounds read low 0.997 | S. cerevisiae deletion strains, locus YDR318W, strain mcm21, active compounds read low 0.989 | S. cerevisiae deletion strains, locus YDR334W, strain swr1, active compounds read low 0.997 | S. cerevisiae deletion strains, locus YDR335W, strain msn5, active compounds read low 0.978 | S. cerevisiae deletion strains, locus YDR388W, active compounds read low 0.991 | S. cerevisiae deletion strains, locus YDR392W, strain spt3, active compounds read low 0.945 | S. cerevisiae deletion strains, locus YDR502C, strain sam2, active compounds read low 0.983 | S. cerevisiae deletion strains, locus YEL003W, strain gim4, active compounds read low 0.997 | S. cerevisiae deletion strains, locus YEL037C, strain rad23, active compounds read low 0.987 | S. cerevisiae deletion strains, locus YEL061C, strain CIN8 (second series), active compounds read low 0.991 | S. cerevisiae deletion strains, locus YEL061C, strain CIN8, active compounds read low 0.984 | S. cerevisiae deletion strains, locus YER015W, strain faa2, active compounds read low 0.991 | S. cerevisiae deletion strains, locus YER016W, strain bim1, active compounds read low 1.01 | S. cerevisiae deletion strains, locus YER110C, active compounds read low 0.986 | S. cerevisiae deletion strains, locus YER111C, strain swi4, active compounds read low 0.986 | S. cerevisiae deletion strains, locus YER155C, strain BEM2, active compounds read low 1 | S. cerevisiae deletion strains, locus YER167W, strain BCK2, active compounds read low 0.995 | S. cerevisiae deletion strains, locus YFR010W, strain ubp6, active compounds read low 0.991 | S. cerevisiae deletion strains, locus YGL078C, strain dbp3, active compounds read low 1.01 | S. cerevisiae deletion strains, locus YGL086W, strain mad1, active compounds read low 0.953 | S. cerevisiae deletion strains, locus YGL167C, strain pmr1, active compounds read low 0.981 | S. cerevisiae deletion strains, locus YGL173C, strain kem1, active compounds read low 0.99 | S. cerevisiae deletion strains, locus YGL227W, strain vid30, active compounds read low 0.991 | S. cerevisiae deletion strains, locus YGL240W, strain doc1, active compounds read low 0.96 | S. cerevisiae deletion strains, locus YGL248W, strain PDE1, active compounds read low 0.974 | S. cerevisiae deletion strains, locus YGL253W, strain hxk2, active compounds read low 1.01 | S. cerevisiae deletion strains, locus YGR135W, strain pre9, active compounds read low 1.06 | S. cerevisiae deletion strains, locus YGR229C, strain SMI1, active compounds read low 1.01 | S. cerevisiae deletion strains, locus YGR252W, strain gcn5, active compounds read low 1.09 | S. cerevisiae deletion strains, locus YHR013C, strain ard1, active compounds read low 1.02 | S. cerevisiae deletion strains, locus YHR027C, strain rpn1, active compounds read low 0.994 | S. cerevisiae deletion strains, locus YHR030C, strain SLT2, active compounds read low 1 | S. cerevisiae deletion strains, locus YHR079C, strain IRE1 (second series), active compounds read low 0.989 | S. cerevisiae deletion strains, locus YHR094C, strain hxt1, active compounds read low 0.984 | S. cerevisiae deletion strains, locus YHR129C, strain ARP1, active compounds read low 0.987 | S. cerevisiae deletion strains, locus YHR142W, strain chs7, active compounds read low 1.02 | S. cerevisiae deletion strains, locus YHR200W, strain rpn10, active compounds read low 0.984 | S. cerevisiae deletion strains, locus YIL066C, strain RNR3, active compounds read low 0.953 | S. cerevisiae deletion strains, locus YIL073C, strain SPO22, active compounds read low 1.04 | S. cerevisiae deletion strains, locus YIL125W, strain kgd1, active compounds read low 0.989 | S. cerevisiae deletion strains, locus YIR030C, strain dcg1, active compounds read low 0.988 | S. cerevisiae deletion strains, locus YJL092W, strain hpr5, active compounds read low 0.969 | S. cerevisiae deletion strains, locus YJL095W, strain BCK1 (second series), active compounds read low 0.998 | S. cerevisiae deletion strains, locus YJL095W, strain BCK1, active compounds read low 0.934 | S. cerevisiae deletion strains, locus YJL115W, strain asf1, active compounds read low 0.998 | S. cerevisiae deletion strains, locus YJL129C, strain trk1, active compounds read low 0.978 | S. cerevisiae deletion strains, locus YJL134W, strain LCB3, active compounds read low 0.99 | S. cerevisiae deletion strains, locus YJL154C, strain vps35, active compounds read low 0.993 | S. cerevisiae deletion strains, locus YJL164C, strain tpk1, active compounds read low 0.997 | S. cerevisiae deletion strains, locus YJL166W, strain qcr8, active compounds read low 0.961 | S. cerevisiae deletion strains, locus YJL168C, strain set2, active compounds read low 0.988 | S. cerevisiae deletion strains, locus YJL187C, strain SWE1 (second series), active compounds read low 0.947 | S. cerevisiae deletion strains, locus YJL187C, strain SWE1, active compounds read low 0.998 | S. cerevisiae deletion strains, locus YJR043C, strain POL32, active compounds read low 0.985 | S. cerevisiae deletion strains, locus YKL009W, strain mrt4, active compounds read low 0.985 | S. cerevisiae deletion strains, locus YKL068W, active compounds read low 0.981 | S. cerevisiae deletion strains, locus YKL085W, strain MDH1 (second series), active compounds read low 0.981 | S. cerevisiae deletion strains, locus YKL085W, strain MDH1, active compounds read low 0.981 | S. cerevisiae deletion strains, locus YKL160W, strain elf1, active compounds read low 0.98 | S. cerevisiae deletion strains, locus YKL190W, strain CNB1, active compounds read low 0.992 | S. cerevisiae deletion strains, locus YKR001C, strain vps1, active compounds read low 0.985 | S. cerevisiae deletion strains, locus YKR026C, strain gcn3, active compounds read low 0.995 | S. cerevisiae deletion strains, locus YKR091W, strain srl3, active compounds read low 0.998 | S. cerevisiae deletion strains, locus YLL001W, strain dnm1, active compounds read low 0.947 | S. cerevisiae deletion strains, locus YLL026W, active compounds read low 0.993 | S. cerevisiae deletion strains, locus YLL041C, strain sdh2, active compounds read low 0.991 | S. cerevisiae deletion strains, locus YLR027C, strain aat2, active compounds read low 0.988 | S. cerevisiae deletion strains, locus YLR039C, strain RIC1, active compounds read low 0.929 | S. cerevisiae deletion strains, locus YLR058C, strain SHM2, active compounds read low 0.974 | S. cerevisiae deletion strains, locus YLR102C, strain apc9, active compounds read low 0.996 | S. cerevisiae deletion strains, locus YLR221C, strain rsa3, active compounds read low 0.992 | S. cerevisiae deletion strains, locus YLR258W, strain gsy2, active compounds read low 1 | S. cerevisiae deletion strains, locus YLR262C, strain YPT6 (second series), active compounds read low 0.939 | S. cerevisiae deletion strains, locus YLR262C, strain YPT6, active compounds read low 0.929 | S. cerevisiae deletion strains, locus YLR268W, strain sec22, active compounds read low 0.968 | S. cerevisiae deletion strains, locus YLR320W, strain mms22, active compounds read low 1 | S. cerevisiae deletion strains, locus YLR330W, strain CHS5, active compounds read low 0.993 | S. cerevisiae deletion strains, locus YLR342W, strain FKS1 (second series), active compounds read low 1.03 | S. cerevisiae deletion strains, locus YLR342W, strain FKS1, active compounds read low 0.975 | S. cerevisiae deletion strains, locus YLR357W, strain rsc2, active compounds read low 0.945 | S. cerevisiae deletion strains, locus YLR370C, strain arc18, active compounds read low 0.991 | S. cerevisiae deletion strains, locus YLR371W, strain rom2, active compounds read low 0.999 | S. cerevisiae deletion strains, locus YLR384C, strain iki3, active compounds read low 0.976 | S. cerevisiae deletion strains, locus YLR418C, strain cdc73, active compounds read low 1.03 | S. cerevisiae deletion strains, locus YML016C, strain PPZ1, active compounds read low 0.984 | S. cerevisiae deletion strains, locus YML032C, strain rad52, active compounds read low 0.984 | S. cerevisiae deletion strains, locus YML120C, strain ndi1, active compounds read low 0.99 | S. cerevisiae deletion strains, locus YML124C, strain tub3, active compounds read low 0.985 | S. cerevisiae deletion strains, locus YMR058W, strain fet3, active compounds read low 0.988 | S. cerevisiae deletion strains, locus YMR078C, strain ctf18, active compounds read low 0.979 | S. cerevisiae deletion strains, locus YMR125W, strain sto1, active compounds read low 0.988 | S. cerevisiae deletion strains, locus YMR129W, active compounds read low 0.996 | S. cerevisiae deletion strains, locus YMR205C, strain PFK2, active compounds read low 0.983 | S. cerevisiae deletion strains, locus YMR223W, strain ubp8, active compounds read low 1.04 | S. cerevisiae deletion strains, locus YMR231W, strain pep5, active compounds read low 0.99 | S. cerevisiae deletion strains, locus YMR307W, strain GAS1, active compounds read low 1.07 | S. cerevisiae deletion strains, locus YNL067W, strain RPL9B, active compounds read low 0.954 | S. cerevisiae deletion strains, locus YNL071W, strain lat1, active compounds read low 1 | S. cerevisiae deletion strains, locus YNL128W, strain TEP1, active compounds read low 1.01 | S. cerevisiae deletion strains, locus YNL209W, strain ssb2, active compounds read low 0.991 | S. cerevisiae deletion strains, locus YNL233W, strain BNI4, active compounds read low 0.96 | S. cerevisiae deletion strains, locus YNL248C, strain rpa49, active compounds read low 1.02 | S. cerevisiae deletion strains, locus YNL250W, strain rad50, active compounds read low 0.989 | S. cerevisiae deletion strains, locus YNL271C, strain bni1, active compounds read low 0.978 | S. cerevisiae deletion strains, locus YNL298W, strain CLA4, active compounds read low 0.999 | S. cerevisiae deletion strains, locus YNL307C, strain MCK1, active compounds read low 0.988 | S. cerevisiae deletion strains, locus YNL322C, strain KRE1 (second series), active compounds read low 0.985 | S. cerevisiae deletion strains, locus YNR049C, strain mso1, active compounds read low 0.987 | S. cerevisiae deletion strains, locus YNR052C, strain pop2, active compounds read low 0.998 | S. cerevisiae deletion strains, locus YOL006C, strain TOP1, active compounds read low 0.899 | S. cerevisiae deletion strains, locus YOL012C, strain htz1 0.795 | S. cerevisiae deletion strains, locus YOL147C, strain pex11, active compounds read low 0.993 | S. cerevisiae deletion strains, locus YOR001W, strain rrp6, active compounds read low 0.983 | S. cerevisiae deletion strains, locus YOR061W, strain CKA2, active compounds read low 0.958 | S. cerevisiae deletion strains, locus YOR069W, strain VPS5, active compounds read low 0.99 | S. cerevisiae deletion strains, locus YOR070C, strain gyp1, active compounds read low 0.999 | S. cerevisiae deletion strains, locus YOR080W, strain dia2, active compounds read low 0.977 | S. cerevisiae deletion strains, locus YOR083W, strain WHI5, active compounds read low 0.971 | S. cerevisiae deletion strains, locus YOR106W, strain vam3, active compounds read low 0.955 | S. cerevisiae deletion strains, locus YOR136W, strain idh2, active compounds read low 0.988 | S. cerevisiae deletion strains, locus YOR144C, strain elg1, active compounds read low 0.992 | S. cerevisiae deletion strains, locus YOR184W, strain ser1, active compounds read low 0.914 | S. cerevisiae deletion strains, locus YOR265W, strain rbl2, active compounds read low 0.997 | S. cerevisiae deletion strains, locus YOR290C, strain snf2, active compounds read low 0.945 | S. cerevisiae deletion strains, locus YOR316C, strain cot1, active compounds read low 0.979 | S. cerevisiae deletion strains, locus YPL051W, strain arl3, active compounds read low 0.965 | S. cerevisiae deletion strains, locus YPL078C, strain atp4, active compounds read low 0.969 | S. cerevisiae deletion strains, locus YPL106C, strain sse1, active compounds read low 0.958 | S. cerevisiae deletion strains, locus YPL240C, strain hsp82, active compounds read low 0.994 | S. cerevisiae deletion strains, locus YPR119W, strain clb2, active compounds read low 0.988 | S. cerevisiae deletion strains, locus YPR141C, strain kar3, active compounds read low 0.973 | S. cerevisiae deletion strains, locus YPR163C, strain tif3, active compounds read low 0.985 | S. cerevisiae deletion strains, locus YPR167C, strain met16, active compounds read low 0.993 | S. cerevisiae deletion strains, strain wtn01, active compounds read low 1.01 | S. cerevisiae strains, strain wild type, active compounds read low 0.984
